Assay results as given in paper PMC3795721, “Screening for Protein-DNA Interactions by Automatable DNA-Protein Interaction ELISA”.

target: AT4G31550 (Arabidopsis thaliana, UniProt Q9SV15 228-325); experiment: DPI-ELISA; DPI-ELISA, streptavidin 384-well plate, 1-2 pmol biotinylated dsDNA per well, crude native E. coli extract, anti-His detection; buffer as in Brand et al. [46],; high values mean tight binding; settings: tags: C-terminal His (pET-DEST42); label: 5' biotin on forward strand; dsDNA, one strand shown
Sequence (Q9SV15 228-325): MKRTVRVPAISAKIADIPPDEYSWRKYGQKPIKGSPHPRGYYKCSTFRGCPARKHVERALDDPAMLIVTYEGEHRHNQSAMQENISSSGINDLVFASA

Sequence | binding signal [absorbance]
AAAAAACCCGTTCTACCTTATTCCTGAAAA | 0.525 ± 0.106
AAAAAACATAACCGCAAAATCCCTACAAAA | 0.545 ± 0.0919
AAAAAAAGTTACCAGTACGCGTCGGGAAAA | 0.64 ± 0.141
AAAAAATCTAGGGGTACCTATTTGGCAAAA | 0.675 ± 0.12
AAAAAAGTAGGTGCTGATGCTGGCCGAAAA | 0.59 ± 0.0141
AAAAAATTCGTATCTGTACCCTATGCAAAA | 0.79 ± 0.283
AAAAAATCCCTGCTCCCCTGGTTCCTAAAA | 0.45 ± 0.141
AAAAAATGCCGAGACCCCATGCCGGCAAAA | 0.51 ± 0.099
AAAAAAAAGGACATTTTTTCTTTTTGAAAA | 0.515 ± 0.0636
AAAAAATTAGGACCATCCCCACTAGGAAAA | 0.69 ± 0.0707
AAAAAAGCTCGTCTCCGCCTCCTGCTAAAA | 0.785 ± 0.262
AAAAAAATCTCACTCCTGGTCCCCATAAAA | 0.56 ± 0.099
AAAAAATGCCCATGTGCACCCGTACGAAAA | 0.56 ± 0.0849
AAAAAACAGGCCGATTCCGATCCCGGAAAA | 0.535 ± 0.0919
AAAAAATGATGTTGGCGCATTTAAACAAAA | 0.53 ± 0.127
AAAAAAACGCTATATATTGGTGCTAGAAAA | 0.695 ± 0.134
AAAAAACGGTCGCGATCGTTAATGATAAAA | 0.75 ± 0.17
AAAAAAATCATCCTATTGTTGCTGTCAAAA | 0.665 ± 0.12
AAAAAAGGTTGGTACGTCGAGTTCTTAAAA | 0.565 ± 0.163

Sequence | binding signal [absorbance]
AAAAAATTGCATTCCACCCTTAGGTTAAAA | 0.495 ± 0.106
AAAAAACACAGCATTAGGCTATCGGTAAAA | 0.655 ± 0.134
AAAAAACGCAACTCCGGATGTGGGGTAAAA | 0.545 ± 0.0636
AAAAAATCCCCCCGTTTCACTCTTGCAAAA | 0.66 ± 0.141
AAAAAACGCTTTCAGTTTTGATCTTAAAAA | 0.495 ± 0.0778
AAAAAAAACTCCCATACTACAACCGAAAAA | 0.53 ± 0.099
AAAAAACCCTACATCGCATATAAGAGAAAA | 0.675 ± 0.0212
AAAAAATTACTCCTAGCCCTCATTCAAAAA | 1.36 ± 0.976
AAAAAAGTACGGATGCCCGCGCGTATAAAA | 0.735 ± 0.205
AAAAAAGACACTCTAATTCCGTAGGCAAAA | 0.405 ± 0.0495
AAAAAATGTCCATCTTGCGTCTGTATAAAA | 0.79 ± 0.212
AAAAAATGTGGTTACGGCCTCGATGAAAAA | 0.565 ± 0.106
AAAAAATTCTAGCTTTTAACTTTAGCAAAA | 0.6 ± 0.141
AAAAAAGTTCGGGGCTTGGTTTGGAAAAAA | 0.765 ± 0.205
AAAAAAACGCTCAAGTCTATCAGTAGAAAA | 0.74 ± 0.141
AAAAAACACTGCACTATTGGGAGTTCAAAA | 0.615 ± 0.177
AAAAAATTCCGGCTTGACGCTGCATAAAAA | 0.655 ± 0.106
AAAAAAGTCGTCACGCACGTGAATACAAAA | 1.15 ± 0.0141
AAAAAATGGTCGATCCGCATGCAGTTAAAA | 0.52 ± 0.099
